Screens (PubChem)
NPR1 antag = human Npr1 receptor antagonism | HEK293 hNpr1 GloSensor cGMP, ANP-stimulated luminescence | Potency, µM (highest dose often 46.3 µM), inactives show at the highest dose activity change, negative = inhibition, actives largely listed as inhibitors | hit rate 1.6% among 76,000; calls by dose curve; also: nearly all actives have a fitted effect of over 60% in size
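Compound pre-incubated 30 min at room temperature on GloSensor-loaded HEK293 cells stably carrying hNpr1 and the pGS-40F cGMP biosensor. Stimulation uses hNppA at 0.1 nM final; luminescence is taken at baseline and 20 min post-agonist.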
3T3 cytotox = NIH 3T3 cell cytotoxicity; Potency, µM (doses to about 96.7 µM), for the others: top-dose activity change, negative = cytotoxicity, hits mostly inhibitors; hit rate 4.3% among 94,000; NIH 3T3 viability, CellTiter-Glo ATP luminescence, 48-72 h; AID 1345082; also: nearly all actives have a fitted effect of over 55% in size
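First NIH 3T3 cells are plated at 400 cells/well; next compound is pinned in; then plates incubate 48 or 72 hr at 37 °C; finally CellTiter-Glo is added and luminescence read after 10 min.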
FLuc inh = Photinus pyralis luciferase inhibition; purified P. pyralis luciferase, luminescence, biochemical; Potency, µM (top dose mostly 115 µM), most hits filed as inhibitors; P08659; hit rate 2.5% among 76,000; also: nearly all actives have a fitted effect of over 65% in size
Target sequence (P08659 whole entry, looked up): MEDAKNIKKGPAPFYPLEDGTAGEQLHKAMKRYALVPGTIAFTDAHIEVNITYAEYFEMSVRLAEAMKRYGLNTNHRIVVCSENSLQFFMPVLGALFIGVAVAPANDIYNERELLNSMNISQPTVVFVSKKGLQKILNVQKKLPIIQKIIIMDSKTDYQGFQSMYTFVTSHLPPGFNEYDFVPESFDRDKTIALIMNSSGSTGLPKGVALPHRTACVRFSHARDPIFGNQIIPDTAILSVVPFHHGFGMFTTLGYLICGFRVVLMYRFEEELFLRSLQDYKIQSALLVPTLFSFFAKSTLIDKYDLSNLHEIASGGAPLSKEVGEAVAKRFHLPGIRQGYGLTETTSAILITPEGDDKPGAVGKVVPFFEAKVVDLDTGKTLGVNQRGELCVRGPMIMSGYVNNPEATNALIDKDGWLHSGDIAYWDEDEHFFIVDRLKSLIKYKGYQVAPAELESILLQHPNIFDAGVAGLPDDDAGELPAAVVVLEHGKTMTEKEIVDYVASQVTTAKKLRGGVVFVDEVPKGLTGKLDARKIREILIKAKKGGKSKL
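FLuc 10nM, D-luciferin 10uM, ATP 10uM, Mg acetate 10mM, Tris acetate pH 7.5, Tween/BSA; cpd qHTS; enzyme added last; CCD luminescence.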
HEK cytotox = HEK 293 cell cytotoxicity | HEK 293 viability, ATP luminescence (CellTiter-Glo), 48-72 h | Potency, µM (doses to about 115 µM), for inactives: top-dose activity change, negative = cytotoxicity, most hits filed as inhibitors | hit rate 6.6% among 94,000 | AID 1345083; also: nearly all actives have a fitted effect of over 60% in size
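250 HEK 293 cells/well; compound by pintool; incubated 48 or 72 hr at 37 degree Celsius; CellTiter-Glo added, 10 min RT, luminescence imaged.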
Active calls of the source: *; i = inactive; ? = inconclusive; · = not tested or not shown; [ ] = dose if it differs, or a comment. A selection: hits, their analogues and other compounds. The true share with any hit is near 11%. Unless noted, calls follow the shape of the dose curve; as a rule, active = well fitted curve in the direction sought with a large enough effect; inconclusive = small, poorly fitted or top-dose-only effect, or another doubt; inactive = no such curve, though single readings can be large; an effect the other way counts as inactive or inconclusive. % is scaled to controls: 0 for no effect and ±100 for the full control effect; potency is read from the fitted curve at half-maximal effect.

SMILES	NPR1 antag	3T3 cytotox	FLuc inh	HEK cytotox
O=C(NCc1ccccc1)c1cn(C2CN(C(=O)Nc3ccc4c(c3)OCCO4)C2)nn1	-11.6%	?	?	35.5µM*
O=C(C[C@@H]1CCNC[C@@H]1Cc1cc(CSc2ccccc2)on1)NCc1ccc(F)cc1	-3.4%	?	i	?
O=C(Nc1ccc(F)cc1F)[C@H]1CN(Cc2ccccc2)C[C@H]1C(=O)O	·	-23.7%	·	-4.8%
COCCCNC(=O)C1CCN(C(=O)c2ccc(-c3ccccc3OC)cc2)CC1	·	-28.2%	·	i
O=C1NC2(CCN(CC3CCCCC3)C2)Oc2ccccc21 (stereo not drawn)	6.0%[70.6 µM]	?	i	63.1µM*
CN(C)C(=O)NC1CCCN(c2ccc3nnc(-c4ccccc4)n3n2)C1 (stereo not drawn)	·	44.7µM*	·	?
COc1ccc(-n2c(=O)c3c(n2Cc2ccccc2)CN(C(=O)C2CCC(OC)CC2)CC3)cc1 (stereo not drawn)	1.5%	?	i	-6.3%
O=C(Nc1cccc(-c2ccco2)c1)C1CCN(Cc2ccc(CO)o2)CC1	-15.3%	-30.0%	i	?
O=C(Nc1ccccc1F)N1CC(Oc2ccc(-c3noc(-c4ccccc4)n3)cc2)C1	10µM*	-16.4%	?	?
COCc1ccc2c(c1)c(OC(C)(C)C(=O)NC1CCN(C)CC1)nn2CCC(C)C	2.6%[70.6 µM]	89.1µM*	i	?
COCC(=O)N1CCN(c2nccc(Nc3ccccc3F)n2)CC1	·	-19.7%	·	1.9%
CC(C)N1CC(C(=O)NCc2cccs2)NC1=O (stereo not drawn)	·	-30.1%[138 µM]	·	-13.3%[172 µM]
COC(=O)N1CCN(C(=O)c2nc3cccnc3n(CC(C)C)c2=O)CC1	·	-15.8%	·	-7.3%
CCCC1c2nccn2CCCN1C(=O)c1cnco1 (stereo not drawn)	1.6%	-15.9%	i	-8.9%
Cc1nc([C@H]2CCN(Cc3cn(C)c4ccccc34)C[C@H]2NC(=O)C2CC2)n[nH]1	6.9%	-13.1%	i	-23.2%
COc1ccc(CN2C[C@@H]3C[C@@H](C(N)=O)N(C(=O)C4CCCC4)c4cccc(c43)C2=O)cc1	·	?	·	-15.3%[57.5 µM]
COC(=O)CNC(=O)C1CCCN1Cc1cccc(-c2ccc(C)c(Cl)c2)c1 (stereo not drawn)	·	?	·	39.8µM*
Cc1nc(C2CCCN(C(=O)CCCN)C2)cc(N2CCOCC2)n1 (stereo not drawn)	-0.4%	-18.9%	i	-6.2%
COCC1CN(Cc2ccc(Cl)cc2)CC12CCNCC2 (stereo not drawn)	-8.5%	?	i	?
O=C(NCc1ccc(Cl)cc1)c1cc2n(n1)CC(c1ccc(Cl)cc1)OC2 (stereo not drawn)	?	35.5µM*	i	?
CCc1ccc(NC(=O)Cn2c(N3CCN(c4ccccc4)CC3)nc(C)cc2=O)cc1	-1.8%	-21.0%	i	?
COc1ccc2c(c1)CN(CC=C(C)C)C(=O)CCN2CC(O)COc1ccccc1 (stereo not drawn)	·	?	·	79.4µM*
O=C1Cc2c(-c3ccc(Oc4ccccc4)cc3)n[nH]c2CN1Cc1ccccc1F	-8.5%[70.6 µM]	?	i	?
Cc1ccc(C)c(NC(=O)NCC2CCOCC2)c1	1.0%	i	i	-5.3%
COc1ccc(C2Cn3cnc(C(=O)N4CCC(C(=O)Nc5cccc(Cl)c5)CC4)c3CO2)cc1 (stereo not drawn)	-24.1%	-2.0%	39.8µM*	?
SMILES	NPR1 antag	3T3 cytotox	FLuc inh	HEK cytotox
O=C(c1cccc(Cl)c1)N1CCC(n2cc(-c3nc(-c4ccccc4)no3)nn2)C1 (stereo not drawn)	-15.8%	?	?	39.8µM*
COCCc1noc([C@@H]2CN(Cc3ccc(C(C)C)cc3)C[C@H]2CO)n1	-28.4%	?	i	39.8µM*
C1=C(c2nc(-c3ccncc3)cc3c2ccn3Cc2cccnc2)CCOC1	-2.7%[70.6 µM]	22.4µM*	i	?
CN1CCN(C(CN)C2CCCCC2)CC1 (stereo not drawn)	·	44.7µM*	·	?
COc1cccc(-c2noc(Nc3cc(C)cc(C)c3)n2)c1OC	-19.3%	?	20µM*	?
Cc1ccc(Nc2ccnc(N3CCN(C(=O)C4CC4)CC3)n2)cc1	·	31.6µM*	·	70.8µM*
O=C(CCc1ccccc1)N1CC(Oc2ccc(-c3nc(-c4ccccc4)no3)cc2)C1	?	-17.8%	?	?
O=c1cc2c(nn1Cc1ccc(OC(F)(F)F)cc1)CCCCC2	-20.8%	?	i	44.7µM*
O=C1N(Cc2cccnc2)C(=O)C2(CCN(Cc3cc(F)ccc3F)CC2)N1CCc1ccccc1	2.5%	?	i	39.8µM*
c1ccc2sc(N3CCN(Cc4cc5n(n4)CCCNC5)CC3)nc2c1	-0.2%	-19.6%	i	-14.0%
